Measured values as given in PubChem BioAssay (NCI).
This is part of a sample that, as a whole, favours compounds with a hit. Of some 79,000 tested, about 15% had one in any assay. A number with no mark means an inactive call. The source made the active and inactive calls. Cut-off read from the data, not from the text of the source: active = growth inhibition above about 70%; inactive = the rest.

How the values were obtained:
[1] = NCI Yeast Anticancer Drug Screen. Data for the rad50 strain (AID 155);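 note: 0% = growth of vehicle-only cultures of the same strain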; details: S. cerevisiae rad50 strain growth inhibition; at 50.0 µM; active compounds read high
Outline: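 Relative growth inhibition (compound vs vehicle) was measured in yeast with a defined repair-gene alteration.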

[2] = NCI Yeast Anticancer Drug Screen. Data for the mec2-1 strain (AID 157); details: S. cerevisiae mec2-1 strain, at 50.0 µM, active compounds read high
Outline: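 Compounds were applied to mec2-1 yeast cells. Their growth was then compared with that of vehicle-treated cultures to give growth inhibition.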

[3] = NCI Yeast Anticancer Drug Screen. Data for the sgs1 mgt1 strain (AID 161);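 note: 0% = growth of cultures given vehicle only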; details: S. cerevisiae sgs1 mgt1 strain, at 50.0 µM, active compounds read high
Outline: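 Yeast cells carrying a defined DNA-repair defect were exposed to test compounds. Growth inhibition was measured relative to vehicle-treated controls.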

[4] = NCI Yeast Anticancer Drug Screen. Data for the cln2 rad14 strain (AID 165);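 note: 0% = growth equal to vehicle treated cultures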; details: S. cerevisiae cln2 rad14 strain, at 50.0 µM, active compounds read high
Outline: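 Strain: cln2 rad14 yeast, altered in cell cycle control and DNA damage repair. Read-out: growth inhibition vs vehicle.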

[5] = NCI Yeast Anticancer Drug Screen. Data for the bub3 strain (AID 167); details: S. cerevisiae bub3 mutant strain, at 50.0 µM, active compounds read high
Outline: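 Screening used yeast with an engineered genetic alteration affecting cell cycle control. Compound-exposed cultures were compared with vehicle cultures, and reduced growth was taken as inhibition.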

[6] = NCI Yeast Anticancer Drug Screen. Data for the mlh1 rad18 strain (AID 175); details: S. cerevisiae mlh1 rad18 strain growth inhibition; at 50.0 µM; active compounds read high
Outline: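 A repair-deficient yeast strain is exposed to test compound, and growth is scored relative to vehicle-treated controls.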

SMILES | growth inhibition [1] | growth inhibition [2] | growth inhibition [3] | growth inhibition [4] | growth inhibition [5] | growth inhibition [6]
OC(CSCc1ccccc1)c1ccccc1 (centres undefined) | -17.8% | 2.45% | -7.95% | -43% | -2.2% | 3.1%
NS(=O)(=O)c1ccc(Nc2c3ccccc3nc3c(C(=O)NCCO)cccc23)cc1 | 51.8% | -30.2% | -15.9% | -3.1% | -10.6% | -1.9%
CC1(c2ccccc2)OCCCO1 | -11.3% | -7.15% | -10.8% | 0.65% | -2.5% | -0.8%
CCN(CC)CCCNc1c2c(nc3c(OC)cccc13)CCCC2 | -38.4% | 10.7% | -6.7% | -41.6% | 5.95% | -2.45%
Cc1ccc(S(=O)(=O)c2ccccc2C)s1 | -9% | -32.5% | -16.4% | 11.5% | -14.6% | -12.1%
COc1ccc2c(C)[n+]3ccc4cc(OC)c(OC)cc4c3cc2c1 (tested in a mixture with another compound) | 21.5% | 12.4% | 22.9% | -6.7% | 22.5% | 32.8%
CC1=CC(=O)[C@@H]2C[C@H]1C2(C)C | 15.3% | 12.8% | -33.9% | -2.9% | -2.1% | 22.2%
COc1cc(Cc2nccc3cc(OC)c(OC)cc23)c(N=NN(C)C)cc1OC | -14.2% | -7.6% | -4.9% | 5.45% | -10.4% | 8.35%
CC1(C)C(C#N)C1C1=C(N2CCOCC2)[C@]2(C)C(OC(=O)c3ccccc3)CC[C@@H]2C1 (some centres undefined) | -8.6% | -17.2% | -8.7% | 7.7% | 12.4% | 4.15%
CC(=O)Oc1cc(O)oc(=O)c1 | 33% | -14.8% | 21.1% | 19.3% | 11.3% | 13.1%
Cc1ccccc1NC(=S)NC(=O)c1ccccc1 | 30.9% | 19.2% | 62.8% | -34.8% | 64% | 48.2%
CCOC(=O)C1CN(C2CCCCC2)CCC1=O (centres undefined) | -2.45% | -26.6% | 4.85% | -37% | 1.4% | -24.4%
O=C1c2cc(O)c(O)cc2C(=O)c2cc3c(cc21)OCO3 | -38.2% | -5.55% | 1.4% | -11.6% | -8.3% | -15.9%
N=C1CCCC1C(=S)SCCC(N)=O (centres undefined) | -11.8% | -30.2% | -51.5% | 6.8% | -30.8% | 6.15%
C[N+](C)(CCNc1ccc(NCC[N+](C)(C)Cc2ccc([N+](=O)[O-])cc2)c2c1C(=O)c1c(O)ccc(O)c1C2=O)Cc1ccc([N+](=O)[O-])cc1 | 72.2% (active) | 84.6% (active) | 77.9% (active) | 78.1% (active) | 76.7% (active) | 76.8% (active)
O=C(O)CC1CCC(CC(=O)O)CC1 (centres undefined) | -9.5% | -8.65% | -5.25% | -40.9% | -12.7% | -1.65%
CN(C)C(=O)C1C2C=CC(CCC2)C1C(=O)N(C)C (centres undefined) | 13.1% | 15.6% | 15.8% | 13.7% | 15.7% | 14.1%
O=C(Nc1ccc2[nH]c3c(-c4ccccc4)nccc3c2c1)c1ccccc1[N+](=O)[O-] | 15.8% | -21.2% | -5.3% | 6.65% | -2.75% | 5.35%
COc1ccc(-c2c3c(nc4nc(SCC(=O)c5ccc(Br)cc5)nc(N)c24)CCCC3)cc1OC | 0.05% | -17.2% | -27.9% | -0.55% | -16.6% | 9.65%
CCOC(=O)c1cnc(NCCCNc2ncc(C(=O)OCC)c(=O)[nH]2)[nH]c1=O | -2.65% | 4% | -2.6% | -44.9% | 3.8% | 10.3%

SMILES | growth inhibition [1] | growth inhibition [2] | growth inhibition [3] | growth inhibition [4] | growth inhibition [5] | growth inhibition [6]
CCOC(=O)C(NC(=O)NC(C(=O)OCC)C(=O)OCC)C(=O)OCC | -16.7% | -20.6% | -6.55% | -4.05% | -7.7% | -17.6%
O=[N+]([O-])c1ccc(Oc2ccc(Cl)cc2)cc1 | 16.9% | -11.8% | 14.6% | 2.1% | -18.9% | 21.8%
COc1cc(O)c(C(C)=O)c(O)c1O | -20.4% | -12.8% | -3.1% | -36.7% | 4.8% | 6.45%
CCOC(=O)C(Cc1cn(S(=O)(=O)c2ccc(C)cc2)cn1)P(=O)(OCC)OCC (centres undefined) | -34.5% | -4.45% | -13.4% | 14.2% | -16.7% | -14.3%
CCOC(=O)CC/C(=C\NC(=O)c1ccccc1)NC(=O)c1ccccc1 | -9% | -26.4% | -21.6% | 16.2% | -9.55% | 1.9%
NC1=NC(=S)CS1 | 0.95% | -3.85% | -12.3% | -42.1% | 16.7% | 9.35%
CCN(CC)Cc1cc(N=Nc2ccc3c(c2)c2ccccc2n3CC)c2ccccc2c1O | 20% | 10.9% | 11.2% | 12.6% | -5.5% | 2.25%
O=C(O)c1ccccc1Nc1ccccc1[N+](=O)[O-] | -4% | 22.5% | 17.2% | 8.15% | 27.1% | 17.6%
NC1CC(=O)N(Cc2ccccc2)C1=O (centres undefined) | 5.75% | -7.9% | -9.8% | -11.6% | -0.25% | 2.4%
CC(=O)NNc1nc(C)c(C(=O)NNC(=O)C(=O)Nc2ccc(C)c(C)c2)s1 | 8.7% | -1.2% | -6.05% | 4.8% | 20.9% | -1.45%
N#CC(c1ccccc1)N(CCc1ccccc1)C(=O)c1ccc(C(=O)N(CCc2ccccc2)C(C#N)c2ccccc2)cc1 (centres undefined) | 15.2% | 26.9% | 7.8% | 13.8% | 6.6% | -11.3%
Cc1ccc(C2=C(c3ccccc3)C(O)(c3ccccc3)C(c3ccccc3)=C2c2ccc(C)cc2)cc1 | -1.6% | -20.1% | -31.5% | 15.8% | 14.1% | -12.7%
NC1CCCCCC1 | 2.95% | -7.25% | 0.8% | 3.25% | 8.45% | -2.4%
O=C(c1ccccc1)C(c1ccccc1)C1(O)C(=O)Nc2c(Cl)ccc(Cl)c21 (centres undefined) | -18.1% | 10.6% | 5% | -0.05% | -8.1% | -29.2%
CC1=CC(=O)CC2(C)CCC(C(C)CC(=O)CC(C)C)CC12 (centres undefined) | 88.8% (active) | 91.3% (active) | 91% (active) | 91.3% (active) | 88.8% (active) | 91.5% (active)
C=C(C)C12CC3CC(/C(=N/O)C(C1)/C3=N\O)[C@@]2(C)O (some centres undefined) | -31.8% | -34.8% | -46% | -8.2% | -26.9% | -59%
O=C(NC(=O)c1ccccc1[N+](=O)[O-])Nc1ccc(Oc2ncc(Br)cn2)c(Cl)c1 | -1.35% | -30.8% | -19.4% | 0.6% | -9.25% | -56.8%
Cc1ccc(N=Nc2c(O)c3ccccc3[nH]c2=O)c(S(=O)(=O)N(C)C)c1 | 29.7% | -24.2% | -24.9% | 29.6% | -27.2% | -17.5%
O=C1OC(C2OC(=O)C(=O)C2C(=O)c2cccc([N+](=O)[O-])c2)C(C(=O)c2cccc([N+](=O)[O-])c2)C1=O (centres undefined) | 0.5% | 40.9% | 13.3% | -33.6% | -36.5% | 29.6%
